Test [1] concerns the target Cytochrome P450 2C19 (Homo sapiens) (UniProt P33261). The test is described as follows: Cytochrome P450 Family 2 Subfamily C Member 19 (CYP2C19) small molecule antagonists: luciferase reporter qHTS assay (AID 1671197). Also: nearly all actives have a fitted effect of over 65% in size. As to activity change, negative = inhibition: series mostly up to about 120 µM. In a few lines:
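Light output is proportional to CYP2C19 activity: proluciferin substrate is converted to luciferin, then detected by a luciferin detection reagent that also stops the 1 h, 37C NADPH-driven reaction. Ketoconazole serves as positive control.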
In general terms: A reporter such as luciferase makes a cellular process visible.

Test [2] concerns the target Cytochrome P450 3A4 (Homo sapiens) (UniProt P08684). The test is described as follows: Cytochrome P450 Family 3 Subfamily A Member 4 (CYP3A4) small molecule antagonists: luciferase reporter qHTS assay (AID 1671201). Also: nearly all actives have a fitted effect of over 50% in size. As to activity change, negative = inhibition: series mostly up to about 120 µM. In a few lines:
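Compounds in DMSO were pin-transferred onto CYP3A4 enzyme-substrate mix and held 10 min at room temperature. NADPH regenerating solution started the reaction for 1 h; luciferin detection reagent stopped it, and luminescence was read after 20 min.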

Test [3] concerns the target Cytochrome P450 1A2 (Homo sapiens) (UniProt P05177). The test is described as follows: Cytochrome P450 Family 1 Subfamily A Member 2 (CYP1A2) small molecule antagonists: luciferase reporter qHTS assay (AID 1671199). Also: nearly all actives have a fitted effect of over 50% in size. As to activity change, negative = inhibition: series mostly up to about 120 µM. In a few lines: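 Room-temperature CYP1A2 reaction with proluciferin substrate: compounds added from DMSO, 10 min preincubation, NADPH regeneration for 1 h. Luciferin detection reagent then added; luminescence recorded as RLU.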

Test [4] deals with Voltage-gated inwardly rectifying potassium channel KCNH2 (Homo sapiens) (UniProt Q12809). As to the kind of experiment: Human Ether-a-go-go-Related Gene (hERG) channel small molecule antagonists: fluorescence cell-based qHTS assay (AID 1671200). Also: nearly all actives have a fitted effect of over 50% in size.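 As to activity change, negative = inhibition: hERG-expressing U2OS cells given a thallium stimulus after FluxOR II dye loading; series mostly up to about 77 µM.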 In a few lines: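 Channel function was assessed by thallium flux. Cells seeded the previous day and kept at 37 C took up FluxOR II dye over 1 h in the dark at room temperature, then sat another 10 min before stimulation.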
Chain of Voltage-gated inwardly rectifying potassium channel KCNH2 (Homo sapiens) (Q12809 whole entry, looked up): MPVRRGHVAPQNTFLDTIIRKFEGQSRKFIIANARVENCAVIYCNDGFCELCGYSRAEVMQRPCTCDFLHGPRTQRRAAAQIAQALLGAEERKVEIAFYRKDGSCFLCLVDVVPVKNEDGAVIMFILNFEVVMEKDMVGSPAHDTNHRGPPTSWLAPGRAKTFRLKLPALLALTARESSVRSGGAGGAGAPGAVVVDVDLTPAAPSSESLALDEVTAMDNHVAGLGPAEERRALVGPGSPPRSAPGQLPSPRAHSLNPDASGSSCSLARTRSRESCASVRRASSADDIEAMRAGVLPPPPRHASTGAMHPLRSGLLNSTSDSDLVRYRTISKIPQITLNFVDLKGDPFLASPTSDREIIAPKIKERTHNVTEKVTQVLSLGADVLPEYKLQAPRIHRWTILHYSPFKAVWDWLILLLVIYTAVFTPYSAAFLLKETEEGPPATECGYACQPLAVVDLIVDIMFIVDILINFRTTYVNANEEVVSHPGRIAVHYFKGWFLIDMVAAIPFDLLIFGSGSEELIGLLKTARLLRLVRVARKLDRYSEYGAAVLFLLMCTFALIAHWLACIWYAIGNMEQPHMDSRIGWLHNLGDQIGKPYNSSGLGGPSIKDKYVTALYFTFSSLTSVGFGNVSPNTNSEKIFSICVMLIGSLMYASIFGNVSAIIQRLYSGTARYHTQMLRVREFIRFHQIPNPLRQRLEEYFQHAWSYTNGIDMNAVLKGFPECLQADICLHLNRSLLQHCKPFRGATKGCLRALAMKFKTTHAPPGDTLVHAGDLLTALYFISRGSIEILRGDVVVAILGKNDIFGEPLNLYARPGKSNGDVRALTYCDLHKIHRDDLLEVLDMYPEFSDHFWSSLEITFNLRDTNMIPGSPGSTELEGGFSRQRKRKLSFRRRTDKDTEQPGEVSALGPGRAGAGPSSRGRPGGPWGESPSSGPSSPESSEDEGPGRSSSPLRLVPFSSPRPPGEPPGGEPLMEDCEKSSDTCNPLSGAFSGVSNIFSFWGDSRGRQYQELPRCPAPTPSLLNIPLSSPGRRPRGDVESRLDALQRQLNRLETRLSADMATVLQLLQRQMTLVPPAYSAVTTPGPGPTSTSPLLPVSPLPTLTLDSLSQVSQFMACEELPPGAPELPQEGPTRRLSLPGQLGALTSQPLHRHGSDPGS
For orientation: The hERG channel carries a current that helps repolarise heart muscle cells.

The target in test [5] is Cytochrome P450 2C9 (Homo sapiens) (UniProt P11712). As to the kind of experiment: Cytochrome P450 Family 2 Subfamily C Member 9 (CYP2C9) small molecule antagonists: luciferase reporter qHTS assay (AID 1671198). Also: nearly all actives have a fitted effect of over 50% in size. As to activity change, negative = inhibition: series mostly up to about 120 µM. An outline of the steps:
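P450-Glo proluciferin substrate with CYP2C9 enzyme; 10 min RT preincubation, then NADPH regeneration 1 h at 37C; luciferin detection reagent 20 min RT, luminescence in relative luminescence units.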

Results filed as inconclusive are left out. Unmarked numbers belong to inactive results. Calls of active or inactive are those of the source. Calls follow the shape of the dose curve; as a rule, active = well fitted curve in the direction sought with a large enough effect in the repeat runs; inconclusive = weak or mixed curves; inactive = no such curve, though single readings can be large; an effect the other way counts as inactive or inconclusive.

Experimental findings from PubChem BioAssay (Tox21) are described below.
% is scaled to controls: 0 for no effect and ±100 for the full control effect; potency is read from the fitted curve at half-maximal effect.

Chain of Cytochrome P450 3A4 (Homo sapiens) (P08684 whole entry, looked up): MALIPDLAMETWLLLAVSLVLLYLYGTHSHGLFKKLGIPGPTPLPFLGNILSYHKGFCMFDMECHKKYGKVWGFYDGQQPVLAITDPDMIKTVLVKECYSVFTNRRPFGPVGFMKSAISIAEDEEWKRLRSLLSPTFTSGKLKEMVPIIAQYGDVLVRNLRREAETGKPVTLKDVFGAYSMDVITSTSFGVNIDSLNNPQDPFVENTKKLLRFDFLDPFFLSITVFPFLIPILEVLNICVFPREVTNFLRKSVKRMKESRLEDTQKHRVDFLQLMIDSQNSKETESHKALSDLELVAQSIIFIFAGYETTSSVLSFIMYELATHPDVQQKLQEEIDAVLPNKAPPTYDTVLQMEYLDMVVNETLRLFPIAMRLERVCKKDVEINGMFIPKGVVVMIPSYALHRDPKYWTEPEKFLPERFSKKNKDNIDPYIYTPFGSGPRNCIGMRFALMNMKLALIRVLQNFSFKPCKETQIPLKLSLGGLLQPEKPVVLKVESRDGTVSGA
Chain of Cytochrome P450 2C19 (Homo sapiens) (P33261 whole entry, looked up): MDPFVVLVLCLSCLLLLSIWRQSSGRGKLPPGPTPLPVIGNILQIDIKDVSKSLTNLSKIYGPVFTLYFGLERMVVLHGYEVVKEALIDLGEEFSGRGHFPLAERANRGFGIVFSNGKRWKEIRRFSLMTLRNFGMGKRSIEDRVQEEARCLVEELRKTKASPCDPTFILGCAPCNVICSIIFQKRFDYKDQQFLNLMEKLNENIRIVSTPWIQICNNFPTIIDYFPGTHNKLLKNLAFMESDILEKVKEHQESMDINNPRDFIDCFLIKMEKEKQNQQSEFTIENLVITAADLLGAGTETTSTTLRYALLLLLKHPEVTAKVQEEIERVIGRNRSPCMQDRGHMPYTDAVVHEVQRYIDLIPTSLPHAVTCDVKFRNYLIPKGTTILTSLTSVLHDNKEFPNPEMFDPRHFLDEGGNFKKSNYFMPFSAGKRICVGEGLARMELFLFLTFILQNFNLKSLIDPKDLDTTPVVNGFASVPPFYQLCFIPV
Chain of Cytochrome P450 2C9 (Homo sapiens) (P11712 whole entry, looked up): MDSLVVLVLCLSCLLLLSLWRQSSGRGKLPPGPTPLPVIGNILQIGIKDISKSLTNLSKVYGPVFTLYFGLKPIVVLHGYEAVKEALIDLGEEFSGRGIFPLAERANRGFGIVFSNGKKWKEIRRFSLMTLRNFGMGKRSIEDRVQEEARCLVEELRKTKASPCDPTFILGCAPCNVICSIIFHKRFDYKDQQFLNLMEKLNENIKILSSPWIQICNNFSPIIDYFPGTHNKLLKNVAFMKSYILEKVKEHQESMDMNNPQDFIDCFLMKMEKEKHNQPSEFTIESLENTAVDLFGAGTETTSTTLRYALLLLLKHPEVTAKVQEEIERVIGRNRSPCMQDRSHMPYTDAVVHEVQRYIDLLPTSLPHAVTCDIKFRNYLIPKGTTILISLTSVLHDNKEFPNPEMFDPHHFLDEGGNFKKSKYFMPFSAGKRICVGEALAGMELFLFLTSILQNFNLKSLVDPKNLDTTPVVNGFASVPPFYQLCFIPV
Chain of Cytochrome P450 1A2 (Homo sapiens) (P05177 whole entry, looked up): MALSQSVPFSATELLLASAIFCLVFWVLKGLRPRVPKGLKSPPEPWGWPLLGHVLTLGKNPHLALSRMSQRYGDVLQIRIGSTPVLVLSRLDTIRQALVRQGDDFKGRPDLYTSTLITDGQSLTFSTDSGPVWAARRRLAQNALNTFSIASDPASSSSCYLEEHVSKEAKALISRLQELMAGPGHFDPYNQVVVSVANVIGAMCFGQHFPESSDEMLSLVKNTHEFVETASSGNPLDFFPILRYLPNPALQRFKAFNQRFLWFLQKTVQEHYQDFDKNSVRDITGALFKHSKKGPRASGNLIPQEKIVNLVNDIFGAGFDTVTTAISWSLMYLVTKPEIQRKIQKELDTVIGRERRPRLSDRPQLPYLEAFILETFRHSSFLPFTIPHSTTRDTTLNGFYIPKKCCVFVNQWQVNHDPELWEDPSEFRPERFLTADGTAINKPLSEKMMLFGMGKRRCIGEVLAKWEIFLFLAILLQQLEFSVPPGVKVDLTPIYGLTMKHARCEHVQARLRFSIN

Turning to `CC(C)(CO)[C@@H](O)C(=O)NCCC(=O)O`, the Potency entry in test [1] and in test [2] was “inactive” in each case.

With `C=CCCCCCCCCO`, the Potency result in test [1], in test [4] and in test [2] was “inactive” in each case. Moreover, the Potency in test [3] is 39.9 µM (active).

On to `CCCNC(C)C(=O)Nc1c(C)csc1C(=O)OC` (stereo not drawn), for which the Potency entry in test [1] and in test [4] was “inactive” throughout.

For the compound `COC(=O)/C=C(/C)N`, the Potency entry in test [1] and in test [4] was “inactive” throughout.

Regarding `Cc1ccc(C)c(N)c1`, the values for the Potency in test [1], in test [3] and in test [2] were 7.11 µM (active), 35.6 µM (active) and 3.56 µM (active), respectively. In test [4], the Potency result was “inactive”.

As to `OCC(CBr)(CBr)CBr`, the Potency result in test [1], in test [3] and in test [2] was “inactive” throughout.

For `Cc1cc(NS(=O)(=O)c2ccc(N)cc2)nc(C)n1`, the Potency result in test [1], in test [3], in test [4] and in test [2] was “inactive” in each case.

In the case of `C[C@]12C(=O)OC(=O)[C@H]1[C@H]1C=C[C@@H]2C1`, the Potency entry in test [1] and in test [2] was “inactive” in each case.

Consider `CC(C)(C)c1cccc(O)c1`, for which the Potency entry in test [1], in test [4] and in test [2] was “inactive” each time.

Regarding `CCN(CCCc1ccccc1)CCCc1ccccc1`, the Potency in test [1] is 6.92 µM (active); in test [3], 7.23 µM (active). In addition, the Potency entry in test [2] is “inactive”.

Regarding `C[C@@H]1CN(c2c(F)c(F)c3c(=O)c(C(=O)O)cn(C4CC4)c3c2F)C[C@H](C)N1`, the figures for the activity change, negative = inhibition in test [1], in test [4] and in test [2] were 5.04% [at 23.6 µM], 7.01% [at 15.8 µM] and 9.32% [at 23.6 µM], respectively. For the same compound, the Potency result in test [3] was “inactive”.

`ICCc1ccccc1`: in test [1], the Potency is 78 µM (active). Moreover, the Potency entry in test [4] and in test [2] was “inactive” throughout.

With `O=C1Nc2ccc([N+](=O)[O-])cc2C1=O`, the values for the Potency in test [5] and in test [3] were 35.5 µM (active) and 22.4 µM (active), respectively. For the same compound, in test [4], the Potency entry is “inactive”.

`N#Cc1ccc(C(c2ccc(C#N)cc2)n2cncn2)cc1`: the Potency in test [1] is 13.3 µM (active). Moreover, in test [4], the Potency result is “inactive”.

Consider `CCOc1ccccc1N`, for which the Potency is 22.3 µM (active) in test [1], 19.9 µM (active) in test [3], 21.7 µM (active) in test [4] and 15.8 µM (active) in test [2].

As to `Cc1ccc(C=O)s1`, the Potency entry in test [1] and in test [4] was “inactive” each time.

`O=C(O)[C@@H]1CSCN1`: the Potency entry in test [1], in test [3] and in test [2] was “inactive” each time.

As to `CC(C)C1=CC2=CC[C@@H]3[C@](C)(CCC[C@@]3(C)C(=O)O)[C@H]2CC1`, the Potency in test [1] was 35.6 µM (active). Also, the Potency result in test [4] was “inactive”.

Regarding `O=C(Cl)c1cccc([N+](=O)[O-])c1`, the Potency entry in test [5] and in test [4] was “inactive” in each case. The Potency in test [3] is 34.6 µM (active).

On to `CCN(CC)CC1CCCCN1CC(=O)N1c2ccccc2C(=O)Nc2cccnc21` (stereo not drawn), for which the Potency result in test [1] and in test [3] was “inactive” each time. Besides, in test [2], the Potency is 6.92 µM (active).

As to `O=C(CCCl)NCc1ccccc1`, the Potency result in test [1] and in test [2] was “inactive” throughout.

With `Cc1ccccc1C(=O)Nc1ccc(C(=O)N2CCCC(O)c3cc(Cl)ccc32)c(C)c1` (stereo not drawn), in test [5], the Potency is 15.5 µM (active). Further, the Potency entry in test [3] and in test [4] was “inactive” each time.

As for `CCCCC(=O)O[C@]1(C(=O)CO)[C@H](C)C[C@H]2[C@@H]3CCC4=CC(=O)C=C[C@]4(C)[C@@]3(F)[C@@H](O)C[C@@]21C`, in test [5], the Potency is 17.4 µM (active). Moreover, the Potency entry in test [3] and in test [4] was “inactive” throughout.

As for `CN1CCN(C2=Nc3cc(F)ccc3Cc3ccccc32)CC1`, the Potency result in test [1] and in test [4] was “inactive” throughout.

Consider `O=[N+]([O-])c1nccn1CO[C@@H](CO)[C@H](O)CO`, for which the Potency result in test [1], in test [3], in test [4] and in test [2] was “inactive” throughout.

In the case of `O=Cc1ccc(O)c(O)c1O`, the Potency result in test [1], in test [3], in test [4] and in test [2] was “inactive” throughout.

Turning to `CN1CCN(N)CC1`, the Potency entry in test [5], in test [3] and in test [4] was “inactive” in each case.

As to `CCCC(CCC)(C(=O)OCC)C(=O)OCC`, the Potency result in test [1] and in test [4] was “inactive” each time.

For `O=C(CC(=O)C(F)(F)F)c1ccccc1`, the Potency in test [1] is 36.1 µM (active). Also, the Potency result in test [4] and in test [2] was “inactive” in each case.

Take `CCC1(C)NC(=O)NC1=O` (stereo not drawn): the Potency result in test [1], in test [4] and in test [2] was “inactive” each time.

Turning to `CN(C)CCOc1ccccc1Cc1ccccc1`, in test [5], the Potency result is “inactive”. The Potency in test [4] was 7.56 µM (active).

As for `COc1nc(C)nc(NC(=O)NS(=O)(=O)c2ccccc2OCCCl)n1`, the Potency result in test [5] and in test [4] was “inactive” in each case. The Potency in test [3] was 35.4 µM (active).

For the compound `COc1cc(Cl)ccc1Cl`, the Potency result in test [5], in test [4] and in test [2] was “inactive” throughout. Also, in test [3], the Potency was 36.3 µM (active).

In the case of `COc1cc(N)c(Cl)cc1C(=O)NC1CCN(Cc2ccccc2)CC1`, the Potency entry in test [5] and in test [3] was “inactive” each time. Also, the Potency in test [4] was 16.9 µM (active); in test [2] it was 1.55 µM (active).

For the compound `C=C(C)C(=O)OCCOP(=O)(O)O`, the Potency result in test [5], in test [3] and in test [2] was “inactive” each time.
